Measurements taken from PubChem BioAssay (NCI).
Compounds without any hit were thinned out: in the full panel of roughly 83,000, 20% have a hit.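 Treatment: one concentration, 48 hours, 96-well format. Scoring: percent growth, with anything below 10 considered active.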 The source made the active and inactive calls.

These compounds were tested on HL-60(TB) leukemia (assay: NCI-60 one-dose screen, 48 h (100 = growth as untreated, 0 = no growth, -100 = all killed)). Details: 10 µM unless noted.

Compound | growth
C=C1C(=O)O[C@H]2[C@H]1CC/C(Cn1cc(CNCCc3c[nH]c4ccc(Cl)cc34)nn1)=C\CC[C@@]1(C)O[C@@H]21 | -55.2% (active)
COC1C/C(=N\O)C2OC(c3ccccc3)OCC2O1 (stereo not given) | 101% (inactive)
O=C1Nc2ccccc2C12Nc1cc(Cl)ccc1S2 (stereo not given) | 71.6% (inactive)
O=C(NCCNc1nccc(-n2ccc3cccnc32)n1)c1ccc(C(F)(F)F)cc1 | 107% (inactive)
COc1cc(/C=C2\CCC/C(=C\c3ccc(OCC4CO4)c(OC)c3)C2=O)ccc1OCC1CO1 (stereo not given) | -3.96% (active)
CCOC(=O)N1CCN(S(=O)(=O)c2oc(-c3ccc(Cl)cc3)nc2C#N)CC1 | 56.4% (inactive)
Cc1[nH]c(C(=O)Nc2cccc(OC3CCNCC3)c2)c(Cl)c1Cl | 54.9% (inactive)
CC(=O)OC[C@H]1OC(Sc2sc(C(=O)c3ccc(C)cc3)c(N)c2-c2nc3ccccc3s2)[C@H](OC(C)=O)[C@@H](OC(C)=O)[C@@H]1OC(C)=O (stereo not given in full) | 80% (inactive)
CCCCCCCCCCCCNC(=O)[C@H]1CSC(c2ccc(OC)c(F)c2)N1 (stereo not given in full) | -70.3% (active)
CC(=O)Nc1nc2c(c(N)c1C#N)C(c1cccc(Cl)c1)C1=C(CCCC1=O)N2c1sc2c(c1C#N)CCCC2 (stereo not given) | 5.89% (active)
NNc1ncnc2c1ncn2C1OC(CO)C(O)C1O (stereo not given) | 34.8% (inactive)
CCCCCCNC(=O)Oc1ccc(/C(=C(/C)Cc2ccc(OC)cc2)c2ccc(OCCN3CCCCC3)cc2)cc1 | 57.9% (inactive)
O=C1NN(C(=O)c2ccc(O)cc2)C(c2ccccc2)=N/C1=C\c1cn(-c2ccccc2)nc1-c1ccccc1 | 85.7% (inactive)
Cc1ccc2cnc(N)c(C#Cc3cncc(C(=O)Nc4ccc(CN5CCN(C)CC5)c(C(F)(F)F)c4)c3)c2c1 | -59.7% (active)
CCN(CC)CC(=O)N(CC)c1ccc(C)c(Cl)c1 | 71.7% (inactive)
Clc1nccc2c(-c3csc(-c4c[nH]c5ccc(Br)cc45)n3)c[nH]c12 | 9.77% (active)
COc1ccc(-c2nnc(SCC(=O)Nc3ccc(C(=O)/C=C/c4ccc(OC)c(OC)c4)cc3)o2)cc1 | 74.7% (inactive)
CC1CC(O)C2C3(C)CCCC2(COC3=O)C12CCC1(CCOC1=O)O2 (stereo not given) | 121% (inactive)
O=[N+]([O-])c1ccc(N/N=C\c2cc(Cl)ccc2O)nc1 | -2.47% (active)
CCN1C(=O)N(CC)C2C1NN=c1s/c(=C3\C(=O)N(C)c4ccccc43)c(=O)n12 (stereo not given) | -13% (active)

Compound | growth
O=C(O)c1cccc(-n2ncc(Cl)c(Cl)c2=O)c1 | 107% (inactive)
CC(=O)N1c2ccccc2NC2=C(C(=O)NC2(C)C)C1c1ccco1 (stereo not given) | 65.1% (inactive)
N#CC1=C(N)Oc2c(ccc3ccccc23)C1c1cc(=O)oc2ccc(Cl)cc12 (stereo not given) | -10.1% (active)
O=C(Nc1ccccc1)C(CCCCN1C(=O)c2ccccc2C1=O)N1C(=O)c2ccccc2C1=O (stereo not given) | 104% (inactive)
COc1ccc2nc(/C=C/c3ccc(N(C)C)cc3)sc2c1 | 51.1% (inactive)
C=CCN(CC=C)C(=O)[C@H](CC)[C@@H]1CC[C@@H](C)[C@@H]([C@H](C)[C@@H](O)[C@@H](C)C(=O)[C@H](CC)C2O[C@]3(C=C[C@@H](O)[C@]4(CC[C@@](C)([C@H]5CC[C@](O)(CC)[C@H](C)O5)O4)O3)[C@H](C)C[C@@H]2C)O1 (stereo not given in full) | -36.8% (active)
c1cc(OCCN2CCCCCC2)ccc1CNc1ccc2nc(CCC3CCCCC3)[nH]c2c1 | 22.9% (inactive)
COc1ccc(-c2ccc(-c3ccc(C(=N)N)cc3)s2)cc1Cl | -48.8% (active)
CC(=O)O[C@H]1CC[C@@]2(C)C(=CC[C@@H]3[C@@H]2CC[C@]2(C)C(Cl)=C(c4nc5ccc(Cl)cn5c4NC(C)(C)C)C[C@@H]32)C1 | 91.9% (inactive)
CN(C)c1ccc(S(=O)(=O)O)cc1 | 128% (inactive)
COc1ccc(C2=NN3C(C2)c2cc(Br)ccc2OC3c2ccncc2)cc1 (stereo not given) | 93.5% (inactive)
OCc1cccc(F)c1 | 107% (inactive)
Brc1cccc(-c2cc(-c3ccc4c(c3)OCCO4)[nH]n2)c1 | 12.3% [25 µM] (inactive)
C/C(C=O)=C\c1ccc2c(c1)OCO2 | 102% (inactive)
O=C1c2cccc3cc([N+](=O)[O-])cc(c23)C(=O)N1CCN1CCCC1 | -54.1% (active)
CCOC(=O)c1c(C)nc2c(c1N)CC(=O)N2CCc1ccccc1 | -3.38% (active)
O=C(O)C(/C=C/c1ccco1)=N\Nc1nc(-c2ccc(Cl)cc2)cs1 | 52.2% (inactive)
CCCCCCCCCCN=C(c1ccc(N(C)C)cc1)c1ccc(N(C)C)cc1 | 11.2% (inactive)
CCCc1cc2cc(-n3nc(C)c4c3CC(C)(C)CC4=O)cc(NC3CCSCC3)c2c(=O)[nH]1 | 49.4% (inactive)
O=C(O)CCCC(=O)O | 99% (inactive)
